Records with an inconclusive call do not appear. More than one record can exist for a structure, and the calls need not agree. The source made the active and inactive calls. The calls were made as follows, unless noted: active = hit-call score of the fitted dose curve at least 0.9, where 1 is the maximum; inconclusive = response in the unintended direction; inactive = score below 0.9.
Columns and labels:
[1] = read-out: Thyroid Hormone Responsive (THRSP), THRSP (gene 7069); assay: LTEA_HepaRG_THRSP: Life Technologies and Expression Analysis (LTEA) Assay for Thyroid Hormone Responsive (THRSP) using HepaRG (AID 2283536; active = hit-call score of the fitted dose curve at least 0.9, where 1 is the maximum; inactive = score below 0.9); settings: mRNA level, 48 h; actives raise or lower the signal
Method in brief: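 Differentiated human HepaRG cells were exposed in duplicate for 48 h in serum-free induction medium to eight concentrations (top 100 uM, half-log steps, 0.5% DMSO). Expression was quantified by TaqMan qRT-PCR, normalized to ACTB, GAPDH and POLR2A, with bidirectional fitting against DMSO.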

[2] = read-out: Cellular tumor antigen p53 (Homo sapiens) (UniProt P04637); assay: LTEA_HepaRG_TP53: Life Technologies and Expression Analysis (LTEA) Assay for Tumor Protein P53 (TP53) using HepaRG (AID 2283537; active = hit-call score of the fitted dose curve at least 0.9, where 1 is the maximum; inactive = score below 0.9); settings: mRNA level, 48 h; actives raise or lower the signal
Method in brief: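 Gain or loss of TP53 mRNA signal is scored relative to 0.5% DMSO after 48 h chemical treatment of HepaRG liver cells, tested in duplicate at eight half-log concentrations up to 100 uM.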

[3] = read-out: UDP glucuronosyltransferase (UGT1A1), UGT1A1 (gene 54658); assay: LTEA_HepaRG_UGT1A1: Life Technologies and Expression Analysis (LTEA) Assay for UDP glucuronosyltransferase (UGT1A1) using HepaRG (AID 2283538; active = hit-call score of the fitted dose curve at least 0.9, where 1 is the maximum; inactive = score below 0.9); settings: mRNA level, 48 h; actives raise or lower the signal
Method in brief: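 Human liver HepaRG cultures receive test chemical for 48 h, up to 100 uM in 0.5% DMSO, with phenobarbital induction controls. UGT1A1 mRNA is measured by qRT-PCR and normalized to ACTB, GAPDH and POLR2A.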

[4] = read-out: UDP glucuronosyltransferase (UGT1A6), UGT1A6 (gene 54578); assay: LTEA_HepaRG_UGT1A6: Life Technologies and Expression Analysis (LTEA) Assay for UDP glucuronosyltransferase (UGT1A6) using HepaRG (AID 2283539; active = hit-call score of the fitted dose curve at least 0.9, where 1 is the maximum; inactive = score below 0.9); settings: mRNA level, 48 h; actives raise or lower the signal
Method in brief: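 Differentiated HepaRG cells, ~100,000/well, were exposed for 48 h in serum-free induction medium with 0.5% DMSO to 8-point half-log series topping at 100 uM, in duplicate. mRNA measured by Fluidigm TaqMan qRT-PCR, normalized to ACTB, GAPDH and POLR2A.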

[5] = read-out: X-box binding protein 1 (XBP1), XBP1 (gene 7494); assay: LTEA_HepaRG_XBP1: Life Technologies and Expression Analysis (LTEA) Assay for X-box binding protein 1 (XBP1) using HepaRG (AID 2283540; active = hit-call score of the fitted dose curve at least 0.9, where 1 is the maximum; inactive = score below 0.9); settings: mRNA level, 48 h; actives raise or lower the signal
Method in brief: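 Differentiated human HepaRG cells in serum-free induction medium exposed 48 h in duplicate to eight half-log concentrations up to 100 uM in 0.5% DMSO. XBP1 mRNA measured by Fluidigm TaqMan qRT-PCR, normalized to ACTB, GAPDH, POLR2A; bidirectional fitting against DMSO.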

[6] = LTEA_HepaRG_LDH_cytotoxicity: Cytotoxicity Assessment in the Life Technologies and Expression Analysis (LTEA) Assay (AID 2283563);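 as to AC50: LDH activity released into spent culture medium as a marker of cell death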
Method in brief: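 Differentiated HepaRG cells in serum-free induction medium, exposed 48 h in duplicate to 8 half-log concentrations up to 100 uM in 0.5% DMSO. Cytotoxicity from LDH measured in spent medium, fit relative to DMSO.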

[7] = ATG_XTT_Cytotoxicity: Cytotoxicity Assessment in the Attagene TRANS-FACTORIAL HepG2 Assay (AID 2283584)
Method in brief: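 HepG2 cells transiently transfected with GAL4-UAS multiple reporter units, dosed 24 h; cytotoxicity read by XTT as loss of signal versus DMSO baseline.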

[8] = biological target: Cellular tumor antigen p53 (Homo sapiens) (UniProt P04637); assay: TOX21_p53_BLA_p2_ratio: Tox21 HCT-116 p53 Agonism Beta-lactamase Assay, Ratio, Phase 2 (AID 2283592)
Chain of Cellular tumor antigen p53 (Homo sapiens) (P04637 whole entry, looked up): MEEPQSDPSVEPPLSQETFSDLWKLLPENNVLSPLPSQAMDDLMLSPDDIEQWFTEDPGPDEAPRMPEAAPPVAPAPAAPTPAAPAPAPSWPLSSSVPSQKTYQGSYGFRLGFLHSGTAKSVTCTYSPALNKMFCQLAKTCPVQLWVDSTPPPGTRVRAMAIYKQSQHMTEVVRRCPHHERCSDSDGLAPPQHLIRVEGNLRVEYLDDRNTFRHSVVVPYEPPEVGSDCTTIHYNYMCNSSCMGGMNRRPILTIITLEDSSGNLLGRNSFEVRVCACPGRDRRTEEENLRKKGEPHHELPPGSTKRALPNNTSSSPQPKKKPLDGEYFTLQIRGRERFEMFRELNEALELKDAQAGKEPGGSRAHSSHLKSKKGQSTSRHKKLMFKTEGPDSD
Method in brief: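 HCT-116 cells with p53-responsive beta-lactamase reporter, 4000 cells/well, preincubated 5 h, then compound in DMSO (217-fold dilution) for 16 h at 37C. CCF4-AM substrate 2 h at room temperature; 460/530 nm emission ratio fitted upward versus DMSO.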

[9] = TOX21_p53_BLA_p3_viability: Viability Assessment in the Tox21 HCT-116 p53 Agonism Beta-lactamase Assay, Phase 3 (AID 2283593);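 also: cells exposed to compound for 16 h before reading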
Method in brief: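 HCT-116 cells (4000/well) rested 5 h at 37C, then got DMSO compounds by pin tool (217-fold dilution) for 16 h at 37C, 5% CO2. After the bla read, CellTiter-Glo was added and luminescence read at 30 min, room temperature.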

[10] = TOX21_p53_BLA_p2_viability: Viability Assessment in the Tox21 HCT-116 p53 Agonism Beta-lactamase Assay, Phase 2 (AID 2283591);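 also: compound exposure lasted 16 h at 37 °C; actives lower the ATP signal meaning cytotoxicity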
Method in brief: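 HCT-116 p53-bla cells (4000/well) rested 5 h at 37C, then received compounds in DMSO (217-fold dilution) for 16 h at 37C, 5% CO2. After the CCF4 read, CellTiter-Glo was added; ATP luminescence was read after 30 min at room temperature.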

OC(c1ccc(Cl)cc1)(c1cncnc1)c1ccccc1Cl (configuration not stated)
AC50 [1]: 86.4 µM (active) | AC50 [2]: 70.7 µM (active) | AC50 [3]: 91.1 µM (active) | AC50 [4]: 74.1 µM (active) | outcome [5]: inactive | AC50 [6]: 70.1 µM (active) | outcome [7]: inactive | AC50 [8]: 81.5 µM (active) | outcome [8]: inactive | outcome [9]: inactive

CCCCOC(=O)c1ccccc1C(=O)OCCCC
outcome [1]: inactive | outcome [2]: inactive | outcome [3]: inactive | outcome [4]: inactive | outcome [5]: inactive | outcome [6]: inactive | outcome [7]: inactive | outcome [8]: inactive | outcome [9]: inactive

CCOc1cc(Oc2ccc(C(F)(F)F)cc2Cl)ccc1[N+](=O)[O-]
AC50 [1]: 21.7 µM (active) | AC50 [3]: 5.1 µM (active) | outcome [4]: inactive | outcome [5]: inactive | outcome [6]: inactive | outcome [8]: inactive | outcome [9]: inactive

CC(Oc1ccc(Cl)cc1Cl)C(=O)O (configuration not stated)
outcome [1]: inactive | outcome [3]: inactive | outcome [4]: inactive | outcome [5]: inactive | outcome [6]: inactive | outcome [10]: inactive | outcome [8]: inactive | outcome [9]: inactive

CC(C)C1(C)N=C(c2nc3ccccc3cc2C(=O)O)NC1=O (configuration not stated)
outcome [1]: inactive | outcome [3]: inactive | outcome [4]: inactive | outcome [5]: inactive | outcome [8]: inactive

COP(N)(=O)SC (configuration not stated)
outcome [1]: inactive | outcome [3]: inactive | outcome [4]: inactive | outcome [5]: inactive | outcome [6]: inactive | outcome [9]: inactive

COC(=O)C(C)Oc1ccc(Oc2ccc(Cl)cc2Cl)cc1 (configuration not stated)
AC50 [1]: 40 µM (active) | AC50 [3]: 20.7 µM (active) | outcome [4]: inactive | outcome [5]: inactive | outcome [6]: inactive | outcome [10]: inactive | outcome [8]: inactive

COC(=O)C=C(C)OP(=O)(OC)OC
outcome [1]: inactive | outcome [3]: inactive | outcome [4]: inactive | outcome [5]: inactive | outcome [6]: inactive | outcome [8]: inactive

CCNc1nc(Cl)nc(NCC)n1
outcome [1]: inactive | AC50 [3]: 3.7 µM (active) | outcome [4]: inactive | outcome [5]: inactive | outcome [6]: inactive | outcome [8]: inactive | outcome [9]: inactive

CC(C)Oc1cc(-n2nc(C(C)(C)C)oc2=O)c(Cl)cc1Cl
AC50 [1]: 11.8 µM (active) | AC50 [3]: 1.41 µM (active) | AC50 [4]: 76.5 µM (active) | outcome [5]: inactive | AC50 [6]: 84.6 µM (active) | outcome [7]: inactive | outcome [8]: inactive | outcome [9]: inactive

Cc1cc(Cl)ccc1OCC(=O)O
outcome [1]: inactive | outcome [3]: inactive | outcome [4]: inactive | outcome [5]: inactive | outcome [6]: inactive | outcome [7]: inactive | outcome [8]: inactive | outcome [9]: inactive

CN(C)C(=S)SSC(=S)N(C)C
outcome [1]: inactive | outcome [3]: inactive | outcome [4]: inactive | outcome [5]: inactive | outcome [6]: inactive | AC50 [8]: 33 µM (active) | outcome [8]: inactive | outcome [9]: inactive

COc1cnc(OC)n2nc(NS(=O)(=O)c3c(OCC(F)F)cccc3C(F)(F)F)nc12
AC50 [1]: 50 µM (active) | AC50 [3]: 19 µM (active) | outcome [4]: inactive | outcome [5]: inactive | outcome [6]: inactive | outcome [7]: inactive | outcome [8]: inactive | outcome [9]: inactive

Source: PubChem BioAssay (EPA / NIEHS)
